# Most compounds without a hit are left out; they make up all but 0.41% or so of the library.
# MLL CXXC-DNA inh – inhibitors of human MLL CXXC domain-DNA interaction | AID 2662 | Potency, µM (titrated, usually from 115 µM), for the others: top-dose activity change, negative = inhibition, most hits filed as inhibitors | Q03164 | MLL-CXXC / FITC-HOXA9 DNA fluorescence polarization | hit rate 0.037% among 290,000; active = well fitted inhibition curve with a large enough effect in the polarisation, with a control signal flat, not every such curve was filed as active; inconclusive = small, poorly fitted or top-dose-only effect, or effect the other way, or a change in a side signal; inactive = no such curve, though single readings can be large or run the other way; the % refers to the polarisation; note: potency is the fitted concentration of half-maximal effect
#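 Purified MLL-CXXC (added from a 7 uM solution) was preincubated 5 min at ambient with pinned compounds in 50 mM Tris-HCl pH 7.5, 50 mM NaCl, 1 mM DTT, 0.05% BSA. Fluorescein-labeled HOX-A9 DNA (50 nM solution) followed, 30 min, then polarization read.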
# Menin-MLL FL inh – inhibitors of human menin-MLL interaction, wild-type MLL peptide | Fluorescence polarization, fluorescein-MLL peptide displacement from menin | FP activity change, % at 61.4 µM | 290,000 tested, under 10 active; active = well fitted curve in the direction sought with a large enough effect in the polarisation, not every such curve was filed as active; inconclusive = small, poorly fitted or top-dose-only effect, or effect the other way, or a change in a side signal; inactive = no such curve, though single readings can be large or run the other way; the % refers to the polarisation; note: % of control where 0% means no effect
# Menin-MLL TR inh – displaces Texas Red mutant MLL peptide from human menin; O00255; Menin + Texas Red MLL mutant peptide, fluorescence polarization; Potency, µM (highest dose often 61.6 µM), without a hit: at the top dose FP activity change, negative = inhibition, usual class: inhibitors; hit rate 0.23% among 270,000; AID 1768; active = well fitted inhibition curve with a large enough effect in the polarisation, with a control signal flat, not every such curve was filed as active; inconclusive = small, poorly fitted or top-dose-only effect, or effect the other way, or a change in a side signal; inactive = no such curve, though single readings can be large or run the other way; the % refers to the polarisation; note: potency is the fitted concentration of half-maximal effect; % of control where 0% means no effect
# PKM2 act – PKM2 (human) enzyme activation; Potency, µM (top dose mostly 57.5 µM), without a hit: top-dose activation, most hits filed as activators; P14618; AID 1631; purified PKM2, Kinase-Glo ATP luminescence, activation; response scale: 0% is enzyme alone, no compound; hit rate 0.34% among 260,000; note: potency is the fitted concentration of half-maximal effect; % is set by controls: 0 for no effect and ±100 for the full control effect; nearly all actives have a fitted effect of over 55% in size
# Target sequence (P14618 whole entry, looked up): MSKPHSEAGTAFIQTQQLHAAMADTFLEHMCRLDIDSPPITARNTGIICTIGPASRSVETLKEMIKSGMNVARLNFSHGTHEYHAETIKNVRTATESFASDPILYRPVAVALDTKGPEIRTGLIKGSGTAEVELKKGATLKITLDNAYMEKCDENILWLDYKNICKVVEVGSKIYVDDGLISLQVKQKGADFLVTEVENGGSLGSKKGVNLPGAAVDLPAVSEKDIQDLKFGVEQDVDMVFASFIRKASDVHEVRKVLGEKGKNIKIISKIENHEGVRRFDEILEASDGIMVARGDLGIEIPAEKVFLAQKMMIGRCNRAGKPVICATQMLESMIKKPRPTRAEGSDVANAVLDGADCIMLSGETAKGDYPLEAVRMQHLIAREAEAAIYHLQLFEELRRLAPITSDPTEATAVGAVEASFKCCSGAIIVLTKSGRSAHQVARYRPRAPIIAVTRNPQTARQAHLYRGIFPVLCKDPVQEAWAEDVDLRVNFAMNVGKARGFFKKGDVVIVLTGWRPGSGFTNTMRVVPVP
#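 ATP formation by purified human PK-M2, quantified via coupled luciferase luminescence after 1 h at room temperature with 0.1 mM ADP and 0.5 mM PEP final.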
# MLL CXXC FP-Fl – inhibitors of human MLL CXXC domain-DNA interaction; hit rate 70% among 200; shares compounds with MLL CXXC-DNA inh; Potency, µM (series often up to 345 µM), for the others: at the top dose activity change, negative = inhibition, most hits filed as inhibitors; AID 624160; MLL CXXC-DNA binding, fluorescein FP; note: potency is the fitted concentration of half-maximal effect; nearly all actives have a fitted effect of over 80% in size
# MLL CXXC FP-TR – inhibitors of human MLL CXXC domain-DNA interaction, Texas Red format; shares compounds with MLL CXXC-DNA inh; MLL CXXC-DNA binding, Texas Red fluorescence polarization; Potency, µM (highest dose often 345 µM), without a hit: at the highest dose activity change, negative = inhibition, most hits filed as inhibitors; hit rate 40% among 200; AID 624161; note: potency is the fitted concentration of half-maximal effect; % is set by controls: 0 for no effect and ±100 for the full control effect; nearly all actives have a fitted effect of over 75% in size
# MLL CXXC HTRF – disrupts human MLL CXXC domain binding to DNA by HTRF | shares compounds with MLL CXXC-DNA inh | MLL CXXC-DNA binding, HTRF, biochemical | Potency, µM (highest dose often 172 µM), without a hit: at the top dose activity change, negative = inhibition, usual class: inhibitors | hit rate 30% among 210 | AID 624162; note: % is set by controls: 0 for no effect and ±100 for the full control effect; nearly all actives have a fitted effect of over 80% in size
# * = called active by the depositor; ? = inconclusive; nt = not tested or not shown; ! = not confirmed by another sample; [ ] = dose if it differs, or a comment. Unless noted, calls come from the whole dose curve; as a rule, active = well fitted curve in the direction sought with a large enough effect; inconclusive = small, poorly fitted or top-dose-only effect, or another doubt; inactive = no such curve, though single readings can be large; an effect the other way counts as inactive or inconclusive.
SMILES,MLL CXXC-DNA inh,Menin-MLL FL inh,Menin-MLL TR inh,PKM2 act,others
COc1cccc(-n2c(CN3CCOCC3)nc3ccc([N+](=O)[O-])cc3c2=O)c1,9%,5,-5%,nt,
NC1CCCC[C@H]1N (stereo not given in full),nt,-1,1%,nt,
COc1cc2c(cc1OC)[C@@H]1C(=O)c3ccc(OC)c(CC=C(C)C)c3OC1CO2 (stereo not given in full),nt,5,8%,nt,
O=C(O)[C@@H]1CSC(c2cccnc2)N1 (stereo not given in full),nt,-1,-3%,nt,
Cc1ccc(N2C(=O)NC(=O)/C(=C\c3cn(CC(=O)O)c4ccccc34)C2=O)cc1,?,16,57%,0%,MLL CXXC FP-Fl=14µM*;MLL CXXC FP-TR=71µM*;MLL CXXC HTRF=-60%
Cc1ccc2nc3sc(=O)sc3nc2c1,nt,-24,20%,nt,
CC(=NCc1ccc2c(c1)OCO2)c1c(O)n(Cc2ccccc2)c(=O)[nH]c1=O,27%,8,nt,25µM*,
CCN1C(=O)NC(=O)/C(=C\c2cn(CC(=O)O)c3ccccc23)C1=O,?,27,24%,nt,
COc1ccc(CNCCc2c(C)[nH]c3ccc(OC(F)(F)F)cc23)c(OC)c1,9%,-18,28µM*,nt,
COC(=O)[C@H]1C[C@@H]1[C@H](NP(=O)(c1ccccc1)c1ccccc1)c1ccccc1,5%,0,0%,-5%,
O=c1c2ccccc2nc(CN2CCCCCC2)n1-c1ccc(F)cc1,10%,-27,18µM*,8%,
S=P(Nn1cnnc1)(c1ccc(Br)cc1)c1ccc(Br)cc1,-5%,5,?,28µM*,
CC(C)c1cc2c(c(O)c1O)[C@@]1(C(=O)O)CCCC(C)(C)[C@@H]1CC2,nt,0,?,nt,
C#CCN1C(C)=C(C(=O)CCO)[C@@H](c2cccc(-n3oo3)c2)C(C(=O)OC)=C1C,nt,16,1%[24.8 µM],nt,
CCc1nnc(NC(=O)CSc2ccc(-c3ccco3)nn2)s1,-2%,0,?,16µM*,
N.N.N.N.N.N.N.N.N.N.N.N.N.N.O.O.[Cl-].[Cl-].[Cl-].[Cl-].[Cl-].[Cl-].[Ru].[Ru].[Ru],?,?,25µM*,nt,
COC1CC(O[C@H]2/C(C)=C/CC3CC(C[C@]4(CCC(C)C(C5CCCCC5)O4)O3)OC(=O)[C@H]3C=C(C)/C(=N/O)C4OC/C(=C\C=C\[C@@H]2C)[C@@]43O)OC(C)C1O (stereo not given in full),9%,-2,22µM*,nt,
CCOC(=O)c1c(C)n(Cc2ccc(F)cc2)c2ccc(O)cc12,-5%,-1,nt,11µM*,
O=C(O)Cn1cc(/C=C2\C(=O)NC(=O)N(Cc3ccco3)C2=O)c2ccccc21,?,?,?,19%,MLL CXXC FP-Fl=7.1µM*;MLL CXXC FP-TR=40%;MLL CXXC HTRF=49µM*
CN1[C@@H]2CC[C@H]1CC(O[C@@H](c1ccccc1)c1ccc(Cl)cc1)C2 (stereo not given in full),nt,6,?,nt,
CCN(CC)c1ncnc2c1ncn2[C@@H]1O[C@@H](COP(=O)(O)OP(=O)(O)C(Br)(Br)P(=O)(O)O)[C@H](O)[C@H]1O,nt,40,5%[24.8 µM],nt,
CCN1CCN(Cc2nc3ccc([N+](=O)[O-])cc3c(=O)n2-c2ccccc2F)CC1,?,-11,10µM*,nt,
Oc1cc[c]([Hg][Cl])cc1,-8%,-6,4%,nt,
O=C1NC(=O)C(=Cc2ccc(-c3ccccc3[N+](=O)[O-])o2)C(=O)N1,?,-1,nt,18µM*,
CC(=O)N1N=C(c2cccnc2)CC1c1ccccc1O (stereo not given),-2%,-1,-6%,5µM*,
SMILES,MLL CXXC-DNA inh,Menin-MLL FL inh,Menin-MLL TR inh,PKM2 act,others
COC(=O)[C@@H]1C[C@H]1[C@@H](NP(=O)(c1ccccc1)c1ccccc1)c1ccccc1,5%,1,0.14µM*!,4%,
CCCCCCCCCCCCCCCC[N+](C)(C)C,?,2,28µM*!,nt,
Cc1cc(/C=C2\C(=O)NC(=O)N(c3ccccc3F)C2=O)c(C)n1-c1cc(C(=O)O)cc(C(=O)O)c1,13µM*,8,26%,nt,MLL CXXC FP-Fl=8µM*;MLL CXXC FP-TR=22µM*;MLL CXXC HTRF=24µM*
CCN(CC)c1ccc(/C=C2\C(=O)NC(=O)N(Cc3ccco3)C2=O)cc1,2%,?,11%,10%,
COC[C@H]1OC(=O)c2coc3c2[C@@]1(C)C1=C(C3=O)[C@H]2CCC(=O)[C@@]2(C)C[C@H]1OC(C)=O,nt,?,10µM*,nt,
CCOC(=O)c1c(C)n(Cc2ccc3c(c2)OCO3)c2ccc(O)cc12,2%,7,nt,15%,
CN1CCN(C(=O)COc2ccc(-c3nc4ccccc4s3)cc2)CC1,-1%,2,13µM*,0%,
O=C1NC(=S)NC(=O)C12C(c1ccc(F)cc1)NC(=S)NC2c1ccc(F)cc1 (stereo not given),?,1,nt,4%,MLL CXXC FP-Fl=?;MLL CXXC FP-TR=31%;MLL CXXC HTRF=-10%
COc1ccc(N=Cc2c(O)n(Cc3ccccc3)c(=S)[nH]c2=O)c(OC)c1,32µM*,?,nt,-5%,MLL CXXC FP-Fl=159µM*;MLL CXXC FP-TR=-1%;MLL CXXC HTRF=8%
CCCCN1C(=O)/C(=C/c2ccc(N(C)C)cc2)C(=O)N(Cc2ccco2)C1=O,?,?,25µM*,-2%,
CCC(C)C1O[C@]2(C=CC1C)CC1CC(C/C=C(\C)[C@H](OC3CC(OC)C(O[C@H]4CC(OC)[C@@H](O)C(C)O4)C(C)O3)[C@@H](C)/C=C/C=C3\COC4C(O)C(C)=C[C@H](C(=O)O1)[C@@]34O)O2 (stereo not given in full),2%,-3,?,nt,
CCCCCCCC/C=C\CCCCCCCC(=O)OC[C@@H](COP(O)(O)=S)OC,nt,-11,0%,nt,
C#C[C@]1(O)CCC2C3CCC4=C/C(=N/OCC(=O)NC(C)C(=O)NC(CCSC)C(=O)O)CC[C@]4(C)C3CC[C@@]21C (stereo not given in full),4%,-16,25µM*,nt,
CC[C@@H]1CN2CCc3cc(OC)c(OC)cc3[C@H]2C[C@@H]1C[C@@H]1NCCc2cc(O)c(OC)cc21,nt,-5[24.8 µM],-21%[24.8 µM],nt,
C#C[C@]1(O)CC[C@H]2[C@@H]3CCC4=CC(=O)CC[C@]4(C)[C@H]3CC[C@@]21C,1%,0,6%,-1%,
CCCOc1ccc2[nH]cc(C3=CCNCC3)c2n1,nt,?,3%[24.8 µM],nt,
CN1CCN(C(=O)COc2ccc3ccccc3c2)CC1,-3%,-3,-3%,nt,

# Source: PubChem BioAssay (National Center for Advancing Translational Sciences (NCATS))
